S1P3 antagonist = S1P3 receptor antagonists, primary screen, cell-based; CHO S1P3 NFAT-BLA reporter, FRET fluorescence, antagonist mode; inhibition, % at 4.98 µM; hit rate 0.27% among 170,000;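 active = inhibition above the plate cutoff, the mean inhibition of test wells on that plate plus 3 SD, cut at about 28% in these data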;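 also: cells challenged with S1P at its EC80 of 0.8 µM; blue over green emission ratio from cleaved BLA substrate after 4 h stimulation; 0% = S1P-stimulated wells and 100% = unstimulated DMSO-only wells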
Target sequence (Q99500 whole entry, looked up): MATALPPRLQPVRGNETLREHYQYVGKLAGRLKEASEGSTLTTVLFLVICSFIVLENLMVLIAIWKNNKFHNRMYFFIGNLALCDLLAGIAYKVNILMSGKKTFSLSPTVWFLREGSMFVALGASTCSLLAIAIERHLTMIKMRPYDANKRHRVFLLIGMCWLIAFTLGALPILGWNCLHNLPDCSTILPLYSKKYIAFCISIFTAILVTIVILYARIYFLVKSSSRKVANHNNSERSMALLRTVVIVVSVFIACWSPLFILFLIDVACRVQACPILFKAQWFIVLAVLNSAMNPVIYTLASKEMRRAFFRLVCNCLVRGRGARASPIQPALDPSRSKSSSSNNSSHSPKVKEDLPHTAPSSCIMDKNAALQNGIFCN
S1P4 antagonist = S1P4 receptor antagonists, primary screen, cell-based; S1P4-expressing cells, antagonist mode, reporter read-out; inhibition, % at 4.98 µM; hit rate 0.26% among 220,000; in the data active = inhibition above about 29%;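 also: 0% = wells stimulated with agonist and 100% = vehicle wells without agonist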
EP2 antag = human EP2 receptor antagonists, primary screen, TR-FRET cAMP, C6 glioma cells. Prostaglandin E2 receptor EP2 subtype (Homo sapiens), P43116. C6 glioma cells expressing human EP2; cells stimulated with saturating PGE2. inhibition, % at 25 µM. hit rate 0.52% among 260,000. AID 1422, 2008;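 active = percent inhibition above 40 after rounding to a whole number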;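 also: rat C6 glioma host cells with rolipram phosphodiesterase inhibitor present; the protocol text gives 20 µM as final concentration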
S1P4 ag = S1P4 receptor agonists, primary screen, cell-based. Sphingosine 1-phosphate receptor 4 (Homo sapiens), O95977. hit rate 0.35% among 220,000. AID 1509, 2009. S1P4-expressing cell line, agonist reporter assay. activation, % at 4.98 µM; in the data active = activation above about 11%;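 also: 0% = DMSO vehicle and 100% = reference agonist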
EP2 mod = EP2 receptor modulators, cAMP readout, primary screen, cell-based, HTRF cAMP, PGE2 stimulation. Prostaglandin E2 receptor EP2 subtype (Homo sapiens), P43116. EP2-expressing cells, cAMP HTRF FRET, PGE2 co-stimulation. induction, % at 25 µM. hit rate 0.83% among 260,000;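 active = compounds whose cAMP rise, as percent of the full-agonist control response, exceeds 60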;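 also: rat C6 glioma line stably carrying human EP2 under a CMV promoter; the protocol text gives 20 µM as final concentration; 100% = response of wells given 1 µM PGE2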
* hit, by the source's call; . = no result given; ! = not confirmed by another sample. The list is not random: actives were taken first. Their share in the collection is about 1.9%.

SMILES	S1P3 antagonist	S1P4 antagonist	EP2 antag	S1P4 ag	EP2 mod
COC(=O)CNc1n[nH]c(=S)[nH]c1=O	13	-1	86*	-1	15
CCCc1nc(SCC(=O)Nc2ccc(C)cc2C)c2ccccc2n1	.	.	10	.	-16
COc1ccc2cc(CN(Cc3ccccc3)Cc3nnnn3C3CCCCC3)c(=O)[nH]c2c1	.	.	6	.	75*
O=C(Cn1ncc2cccn2c1=O)NCCc1ccccc1	.	.	6	.	5
Cc1ccccc1-c1nc(P(=O)(c2ccccc2)c2ccccc2)c(N2CCOCC2)o1	-3	-6	9	1	67*
O=C(Cc1cccs1)Nc1ccccc1NC(=O)Cc1cccs1	-30	-11	8	-2	25
Cn1c(=O)c2c(nc(SCC(=O)N3c4ccccc4CCc4ccccc43)n2C)n(C)c1=O	-12	-6	-4	2	19
CSc1nc(-c2ccccc2)nc2c1COC(C)(C)C2	-8	-12	12	1	64*
COCCCn1c(SCC(=O)Nc2cccc(C)c2)nnc1-c1ccoc1C	.	.	6	.	27
O=C(Nc1nnc(-c2ccccc2)o1)c1nc2ccccc2s1	-17	.	45*	.	-14
O=c1c2ccccc2sc2c(CO)ccc(NCCN3CCCCC3)c12	.	.	58*	.	-42
Cc1ccc(C)c(C(=O)CN2C(=O)CCC2=O)c1	75*	8	14	0	-3
CN(C)CCCn1c2c3ccccc3ccc2c2oc(=O)c3ccccc3c21	.	.	74*	.	-5
Nc1c(C(=O)c2cccs2)sc(=S)n1CCCN1CCOCC1	.	.	5	.	-74
CCC(C)NC(=O)CSc1nc2cc(C)ccc2cc1C#N (centres undefined)	.	.	11	.	-10
Cc1cc(N)c2ccccc2[n+]1CCCCCCCCCC[n+]1c(C)cc(N)c2ccccc21	.	.	9	.	21
CCn1c(=O)c2cc(C(=O)N(C)c3ccc(OC)cc3OC)sc2c2ccccc21	13	-3	9	-1	4
Cc1cccc(NC(=O)CSc2nnc3c(n2)C2(C)CCC3C2(C)C)c1C (centres undefined)	.	.	11	.	-26
CCCc1nc2ccc([N+](=O)[O-])cc2[nH]1	-11	-5	9	0	-9
N=C1C(c2nc3ccccc3s2)=C(O)CN1c1cccc(Cl)c1Cl	.	.	17	.	-35
COc1ccc(OC)c(Nc2nc(NCCC(C)C)nc(N)c2[N+](=O)[O-])c1	-11	-4	8	-1	63*
Cc1ccc2nc(N/N=C/c3cccc(C)n3)cc(C)c2c1	.	.	40*	.	-45
CCCC(=O)N1CCC[C@@H](Cn2nc(-c3cccs3)ccc2=O)C1	.	.	5	.	-39
Cc1oc(C(C)(C)C)cc1C(=O)Nc1cccc(/C=C/C(=O)O)c1	.	-6	16	-2	-15
c1ccc(-c2cc(-c3nnc(-c4ccncc4)o3)c3ccccc3n2)cc1	.	.	8	.	80*
SMILES	S1P3 antagonist	S1P4 antagonist	EP2 antag	S1P4 ag	EP2 mod
Cc1cccc2cc(CN(CCCO)C(=O)Nc3ccc(F)cc3)c(=O)[nH]c12	.	.	12	.	36
COc1cc(NC(=O)C2CC(c3ccc(Cl)c(Cl)c3)=NO2)cc(OC)c1OC (centres undefined)	.	.	5	.	-71
COc1ccc(-c2nc(-c3ccccc3OC)no2)cc1OC	54*	24	11	1	-16
CN1CCc2cccc3c2C1Cc1ccc(O)c(O)c1-3 (centres undefined)	.	.	60*	.	-48
CCOC(=O)C1(C)/C(=N/Nc2ccc(Cl)cc2)C(=O)C(=O)N1c1ccccc1 (centres undefined)	.	7	3	0	61*
Cc1cc2cc(C(c3nnnn3C3CCCCC3)N3CCc4ccccc43)c(=O)[nH]c2cc1C (centres undefined)	.	.	13	.	76*
Nc1nonc1C(=O)NCCN=Cc1cc(Cc2ccccc2)cc(Br)c1O	.	-7	.	0	61*
CCN(CC)c1nc2cc(C)ccc2cc1/C=C(\C#N)C(N)=O	-5	-5	6	0	63*
COc1cc(C(=O)Nc2sc(C(=O)N3CCCCC3)c(C)c2C#N)cc(OC)c1OC	.	.	13	.	-15
CCC(C)OC(=O)C1=C(C)NC2=C(C(=O)CC(c3ccc(OC)c(OC)c3)C2)C1c1ccc(C)o1 (centres undefined)	.	.	12	.	9
CC(C)C(=O)N1CCN(c2ccc(NC(=O)COc3ccccc3[N+](=O)[O-])cc2)CC1	-10	-11	44*	0	-34
O=C(CCl)Nc1ccccc1Sc1ccccc1	.	-11	15	0	64*
C=C(C)Cn1c(N2CCOCC2)nc2c1c(=O)n(C)c(=O)n2C	.	.	10	.	13
CCOc1cc(/C=C2\C(=O)NC(=O)N(c3cccc(Br)c3)C2=O)ccc1O	.	.	98*	.	-131
Cc1nn(CC(=O)N2CCN(Cc3ccccc3)CC2)c(=O)c2cc3occc3n12	.	.	2	.	-23
CCOc1c(Br)cc(C(N)=O)cc1OCc1ccccc1	-16	-24	14	-1	62*
CCCNC(=O)c1nnsc1S(=O)(=O)c1ccc(Cl)cc1	-2	64*	9	-3	-74
CC1(C)Oc2ccc(C(=O)NC3CC3)cc2N(CC(=O)Nc2cccc(Cl)c2)C1=O	.	.	11	.	-29
Cc1oc2c(c1C(=O)O)C(=O)c1ccccc1C2=O	-12	1	14	2	-41
CC(=O)OCCCNc1cc(Sc2nc3ccccc3s2)c2nonc2c1[N+](=O)[O-]	.	-19	41*	0	-21
Cc1oc2c(c1C(=O)c1ccccc1)C(=O)C(=O)c1ccccc1-2	.	-9	57*	2	-44
C/C(=N/NC(=O)c1ccccn1)c1ccco1	.	12	10	0	4
Cc1[nH]c2ccc(F)cc2c1C	.	.	8	.	-40
CCc1nc(SCC(=O)Nc2nnc(C)s2)c2c(C)c(C)sc2n1	.	.	22	.	16
S=c1nc[nH]c2c1cnn2-c1ccccc1	4	0	9	0	71*
SMILES	S1P3 antagonist	S1P4 antagonist	EP2 antag	S1P4 ag	EP2 mod
CCCCC[C@H](O)/C=C/[C@@H]1[C@@H](CCCCCCC(=O)O)[C@@H](O)C[C@H]1O	-16	-35	10	3	83*
C[C@@H](NCCc1ccc(O)cc1)[C@@H](O)c1ccc(O)cc1	.	.	9	.	17
CC1=NOC(=O)/C1=C/c1ccc2c(c1)OCO2	-2	16	61*	-1	-66
Cc1ccc(C(=O)C2=C(O)C(=O)N(CCc3ccccc3)C2c2cccs2)o1 (centres undefined)	.	.	16	.	38
Cc1nccn1CCC(=O)N1CCC2(CC1)NC(=O)c1ccccc1O2	.	.	.	.	-17
CC(C)N1CCN(c2ccncc2S(=O)(=O)N2CCCCC2)CC1	.	.	41*	.	1
